AHR act – activates the human aryl hydrocarbon receptor | AHR-responsive luciferase reporter cells, luminescence | activation, % at 5 µM | 2.5% of 320,000 active; in the data active = activation above about 47%;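 note: 0% = vehicle wells and 100% = reference agonist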
VLA-4 inh – inhibition in a human VLA-4 binding assay | VLA-4 expressing cells, ligand binding flow cytometry | 0.2% of 330,000 active | inhibition, % (about 7 µM as worked out from the volumes in the protocol) | AID 2557 | P13612; in the data active = inhibition above about 50%
Target sequence (P13612 whole entry, looked up): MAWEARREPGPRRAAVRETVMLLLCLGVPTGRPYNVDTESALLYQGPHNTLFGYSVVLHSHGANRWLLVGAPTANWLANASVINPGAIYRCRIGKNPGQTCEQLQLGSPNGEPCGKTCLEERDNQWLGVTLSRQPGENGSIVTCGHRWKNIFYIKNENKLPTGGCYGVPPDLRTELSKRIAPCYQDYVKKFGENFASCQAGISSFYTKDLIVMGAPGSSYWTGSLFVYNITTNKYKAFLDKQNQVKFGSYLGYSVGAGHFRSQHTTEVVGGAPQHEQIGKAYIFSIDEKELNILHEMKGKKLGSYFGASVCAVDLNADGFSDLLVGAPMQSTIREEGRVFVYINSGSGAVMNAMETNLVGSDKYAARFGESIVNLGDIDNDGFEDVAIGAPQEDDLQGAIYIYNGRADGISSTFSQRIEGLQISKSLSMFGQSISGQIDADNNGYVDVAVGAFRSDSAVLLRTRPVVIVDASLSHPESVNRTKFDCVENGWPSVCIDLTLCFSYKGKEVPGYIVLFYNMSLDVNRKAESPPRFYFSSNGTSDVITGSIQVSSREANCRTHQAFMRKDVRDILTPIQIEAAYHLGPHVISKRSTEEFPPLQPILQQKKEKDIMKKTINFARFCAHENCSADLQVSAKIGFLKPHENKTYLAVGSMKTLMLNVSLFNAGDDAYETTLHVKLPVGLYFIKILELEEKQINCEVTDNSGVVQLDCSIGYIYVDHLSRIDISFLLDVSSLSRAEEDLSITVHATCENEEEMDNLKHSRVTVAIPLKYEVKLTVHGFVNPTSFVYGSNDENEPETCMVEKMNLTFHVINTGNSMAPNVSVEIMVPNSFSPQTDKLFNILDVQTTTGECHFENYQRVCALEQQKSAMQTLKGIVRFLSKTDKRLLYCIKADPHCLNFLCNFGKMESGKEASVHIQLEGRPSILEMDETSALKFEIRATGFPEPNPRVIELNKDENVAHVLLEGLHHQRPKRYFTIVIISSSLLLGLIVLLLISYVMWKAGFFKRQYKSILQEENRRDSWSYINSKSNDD
Efflux pump mplx – antifungal efflux pump inhibition, Nile Red retention. S. cerevisiae Candida pump triplex. 0.44% of 330,000 active. inhibition, % at 10 µM. AID 485275;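 active = plate passing quality check with inhibition over a set limit, or well fluorescence over plate mean plus 4 SD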;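 note: Nile Red retained in pooled yeast measured as flow cytometry median fluorescence; 0% = buffer negative control and 100% = Enniatin B positive control; higher means more Nile Red kept so more efflux inhibition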
SUMO Mot1 rescue – blocks SUMOylation pathway, rescuing yeast Mot1-301 growth | S. cerevisiae Mot1-301 growth rescue, ATP luminescence, 38.5C; percent above DMSO median, 100 means doubled | AID 2716 | 1% of 320,000 active | growth rescue, % at 18.8 µM;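 active = every valid replicate shows activation above 250% relative to neutral control wells; inactive = the rest, any valid replicate at or below 250%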;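 note: OY570 slx delta 5 strain wells were the positive control but not used for scaling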
ALR inh – blocks human ALR sulfhydryl oxidase activity | inhibition, % (no concentration beside the values) | purified ALR, DTT oxidation, H2O2 HRP-luminol luminescence | 3.8% of 290,000 active;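 active = mean replicate inhibition above about 79%, with every replicate also reaching it, limit read from the data; inconclusive = only one of the two criteria met; inactive = mean below limit and not every replicate reaching it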
Bfl-1 A1 inh – inhibitors of the anti-apoptotic protein A1, read as caspase activation | MEF A1-2A-BIM cells, Caspase-Glo 3/7 luminescence, 3 h; percent of clofoctol response, vehicle zero | caspase activation, % (concentration not given with the values) | 0.066% of 330,000 active | AID 2462;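 active = over half of replicate activation scores above 10%, or exactly half above 10 with the replicate mean above 10; inconclusive = replicate mean below 10 yet half the replicates above 10; inactive = over half of replicates below 10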
Cmpd fluor yeast – counter-screen for efflux pump inhibitors: compound fluorescence | shares compounds with Efflux pump mplx | S. cerevisiae AD/pABC3, flow cytometry | fluorescence ratio to DMSO, % at 10 µM | 4% of 1,700 active | AID 588517;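 active = fluorescence ratio to DMSO above its plate's cutoff, the plate mean ratio plus 5 SD, cut at about 210% in these data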;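 note: unstained yeast with no Nile Red so the signal is compound autofluorescence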
CaMdr1 efflux inh – inhibitors of Candida albicans Mdr1 efflux pump; shares compounds with Efflux pump mplx; inhibition, % at 10 µM; 1% of 1,700 active; S. cerevisiae AD/CaMDR1, Nile Red efflux, flow cytometry; in the data active = inhibition above about 26%;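 note: 0% = DMSO vehicle and 100% = reference inhibitor; higher means more Nile Red retained so more efflux inhibition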
CaCdr2 efflux inh – Candida Cdr2 efflux pump inhibition. S. cerevisiae AD/CaCDR2, Nile Red retention, flow cytometry. 4% of 1,700 active. shares compounds with Efflux pump mplx. Nile Red retention ratio vs DMSO, % at 10 µM; in the data active = Nile Red retention ratio vs DMSO above about 190%;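 note: higher ratio means more blocking of Cdr2 efflux of the dye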
Cdr1 pump inh – blocks the Candida albicans Cdr1 efflux pump in yeast; shares compounds with Efflux pump mplx; 1% of 1,700 active; inhibition, % at 10 µM; S. cerevisiae AD/CaCDR1, Nile Red efflux, flow cytometry;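 active = inhibition above the screen-wide mean plus twice its standard deviation, cut at about 32% in these data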
* = called active by the depositor; i = inactive; ? = inconclusive; . = no result shown; + = active, no number. Compounds with a hit are over-represented: about 7.2% of the library has one in this group of screens.

SMILES	AHR act	VLA-4 inh	Efflux pump mplx	SUMO Mot1 rescue	ALR inh	Bfl-1 A1 inh	Cmpd fluor yeast	CaMdr1 efflux inh	CaCdr2 efflux inh	Cdr1 pump inh
O=C(Cn1c2ccccc2c(=O)c2ccccc21)Nc1ccccc1F	4	20	17*	3	-14	-1	98	0	103	0
COc1ccc(/C=N\Nc2ccccn2)c(OC)c1	.	13	0	240	12	-7	.	.	.	.
COc1ccc(S(=O)(=O)N/N=C(/C)c2ccncc2)cc1	4	-24	5.7*	89	-3	1	101	0	114	0
CSc1ncccc1C(=O)OCc1c(F)cccc1Cl	-1	-5	0	11	-6	-2	.	.	.	.
CN(C)S(=O)(=O)c1cccc(C(=O)Nc2ccc3c(c2)CCC3)c1	32	4	0	-11	.	0	.	.	.	.
O=C(Cc1csc(-c2ccccc2)n1)NCc1cccs1	13	-4	0	.	-3	1	.	.	.	.
CCOCCCn1c(-c2ccc(Cl)cc2)n[nH]c1=S	-3	22	0	36	22	1	.	.	.	.
CCOc1ccc(NC(=O)CSc2nnc(Cc3cccn3C)n2-c2ccc(F)cc2)cc1	4	28	0	7	.	3	95	0	110	0
CC1Cc2cc(S(=O)(=O)NCc3ccccc3)ccc2N1C(=O)C1CCC1 (centres undefined)	0	11	0	-10	-4	0	100	0	105	0
CCOC(=O)C1=C(C)NC(C)=C(C(=O)OCC)C1c1ccccc1/C=C/C(=O)OC(C)(C)C	16	8	0	-8	-6	-1	.	.	.	.
CCCCCCCC(O)CC(CC1CCCCC1)C(=O)NN (centres undefined)	-2	2	0	6	-26	0	.	.	.	.
CN(CCC#N)C(=O)COC(=O)c1ccc2c(c1)C(=O)N(C1CCCCC1)C2=O	1	6	6.2*	-21	-5	2	106	0	106	0
COc1ccc(OC)c(Nc2nc3nonc3nc2N2CCCCC2)c1	0	13	6.7*	-28	-5	0	91	0	112	0
COc1cc2cc(CN(CCc3ccccc3C)C(=S)NCCCN(C)C)c(=O)[nH]c2cc1OC	2	6	8.9*	-9	-24	1	105	0	97	0
CCOc1ccc(NC(=O)CN2CCN(Cc3c(F)cccc3F)CC2)cc1	0	31	0	163	-5	0	.	.	.	.
Cc1[nH]n(-c2ccccc2)c(=O)c1/C=N/O	0	4	0	5	22	0	.	.	.	.
O=C(NC1CCCc2ccccc21)c1cncc(Br)c1 (centres undefined)	-3	8	3.4*	99	2	-1	96	0	92	0
Cc1ccc(/C=C2\CCC3=C2OC(N)=C(C#N)C3c2ccc(C)cc2)cc1 (centres undefined)	-3	i	3.6*	16	.	0	118	0	125	0
Cc1ccc(CNC(=O)c2cc(-c3ccccc3)nn2CC2CC(c3cccnc3)=NO2)cc1 (centres undefined)	2	6	0.8*	8	.	0	102	0	106	0
O=[N+]([O-])c1ccc(Oc2cccc3cccnc23)c([N+](=O)[O-])c1	53*	-78	0.9*	6	-3	1	123	0	123	0
O=C(CN1C2=NCCCN2c2ccccc21)c1cccc(Br)c1	7	4	0	.	-2	0	.	.	.	.
CC(CNC(=O)c1ccc(C(C)(C)C)cc1)CN(C)C (centres undefined)	5	17	2.0*	-7	11	0	100	0	96	0
Cc1csc(NC(=O)c2ccco2)c1C(=O)c1ccccc1	1	5	0	19	43	0	.	.	.	.
O=C(c1ccc(Cl)cc1)[C@@H]1[C@@H]2C(=O)N(c3ccc(Cl)cc3)C(=O)[C@@H]2C2c3ccccc3C=NN21 (some centres undefined)	26	3	0.6*	-22	1	-1	113	0	89	0
COc1ccc(CC(=O)c2ccc(OC3OC(CO)C(O)C(O)C3O)cc2O)cc1 (centres undefined)	0	18	0	-27	19	-2	.	.	.	.
SMILES	AHR act	VLA-4 inh	Efflux pump mplx	SUMO Mot1 rescue	ALR inh	Bfl-1 A1 inh	Cmpd fluor yeast	CaMdr1 efflux inh	CaCdr2 efflux inh	Cdr1 pump inh
CCC(Sc1nc2ccccc2[nH]1)C(=O)Nc1ccc(NC(C)=O)cc1 (centres undefined)	1	-6	0.7*	-9	-3	0	103	0	91	0
Cc1ccccc1CN1CCN(CC(=O)NCc2ccc3c(c2)OCO3)C1=O	12	15	0	-13	2	1	.	.	.	.
Cc1ccnc(N2CCC(C(=O)NCc3ccc4c(c3)OCO4)CC2)n1	-2	i	0	-2	-15	-1	.	.	.	.
S=c1nc[nH]c2c1[nH]c1ccc(Cl)cc12	25	-5	0	10	-5	0	.	.	.	.
COc1ccc(/C=C2\SC(=S)N(CC(=O)OCC(=O)Nc3ccc(C)cc3Cl)C2=O)cc1	1	3	0	.	-20	0	.	.	.	.
Cc1ccnc(SC2CC(=O)N(c3ccc(Br)cc3)C2=O)n1 (centres undefined)	.	4	1.1*	i	2	-2	83	0	83	0
CCOC(=O)c1c(/N=C/N(C)C)sc(/C=N/Nc2ccccc2)c1-c1ccc(Cl)cc1	92*	-1	0.6*	25	-14	0	103	0	114	0
COC(=O)c1ccc(N)c(N=CC2=C(O)CC(C)(C)CC2=O)c1	6	0	1.7*	200	.	-1	95	0	105	0
COc1ccccc1NC(=S)Nc1ccc2cn[nH]c2c1	47	-1	0	21	-6	0	.	.	.	.
CC1Cc2cc(S(=O)(=O)N3CCC(C(=O)Nc4ccccn4)CC3)ccc2N1C(=O)C1CCC1 (centres undefined)	0	6	0	-10	2	0	.	.	.	.
C/C(=N/NC(=O)CSc1nc2ccccc2n1C)c1ccncc1	29	-27	0	9	-9	0	.	.	.	.
COc1cc(/C=N/NC(=O)c2ccc(-c3ccccc3)cc2)cc(OC)c1OC	11	1	0	3	0	0	.	.	.	.
CCOCCCn1c(=N)c(S(=O)(=O)c2ccc(C)cc2)cc2c(=O)n3cc(C)ccc3nc21	0	-7	1.2*	6	19	0	105	0	123	0
CC(C)C(=O)Nc1nnc(S(=O)(=O)N2CCc3ccccc32)s1	3	-7	1	-10	.	0	.	.	.	.
CCOC(CNC(=O)c1cccn2c(=O)c3c(C)c(C)sc3nc12)OCC	8	6	0	0	-2	0	.	.	.	.
CCN(C(=O)COC(=O)c1cc(S(=O)(=O)N2CCOCC2)c(Cl)cc1Cl)C1CCS(=O)(=O)C1 (centres undefined)	-1	-4	0.9*	-3	-8	0	108	0	87	0

Screens deposited in PubChem BioAssay by several laboratories.
